About 800 (5.3%) of roughly 15,000 […] were called active. Rule as the data show it: active = GI50 up to about 1.1 µM and inactive = higher. Only a sample is shown. Results with a measured potency or affinity are listed apart.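 Interpolation was linear, between the two tested concentrations surrounding the appropriate level; five concentrations were tested over 48 hours in 96-well plates. GI50 = concentration required for 50% inhibition of growth.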

The values that follow come from ChEMBL document CHEMBL1201862, “PubChem BioAssay data set” (2004).

For this test, the system named is DMS-114. In words: NCI tumour cell line growth inhibition, 48 h.
“[Bis(aminomethyl)tetramethylenesilane]dichloropaltinum(II), CHEMBL2146205”: the GI50 turned out to be 5.89 µM.

The substance “[Bis(aminomethyl)diethylsilane]tetrachloroplatinum(IV), CHEMBL2146203” came in with a GI50 of 2.23 µM.

In the case of “cis-Bis[[(trimethylsilyl)methyl]amino]tetrachloroplatinum(IV), CHEMBL2146191”, the GI50 came to 4.09 µM.

Substance “[Bis(aminomethyl)pentamethylenesilane]dichloropaltinum(II), CHEMBL2146202” yielded a GI50 of 4.01 µM.

The substance “[Bis(aminomethyl)dimethylsilane]dichloroplatinum (II), CHEMBL2146201” showed a GI50 of 12 µM.

Take “[Bis(aminomethyl)pentamethylenesilane]tetrachloropaltinum(IV), CHEMBL2146204”: the GI50 was 2 µM.

The substance “[Bis(aminomethyl)ethylmethylsilane]tetrachloroplatinum(IV), CHEMBL2146192” came in with a GI50 of 1.17 µM.

“mu-(1,7-nanodiamine-N,N')bis-(cis-aminedichloroplatimum (II)), CHEMBL2146215”: the GI50 came to 6.18 µM.

In the case of “[Bis(aminomethyl)dimethylsilane]tetrachloroplatinum(IV), CHEMBL2146190”, the GI50 was 1.38 µM.

As for “[Bis(aminomethyl)tetramethylenesilane]tetrachloropaltinum(IV), CHEMBL2146189”, the GI50 was found to be 1.91 µM.
